Experimental data published in PubChem BioAssay (EPA / NIEHS).
Values joined by “and” are separate entries in the source; they are usually repeats but may differ in a detail not shown here. Equal entries are not always repeated. Records with an inconclusive call do not appear. Some structures have more than one record in an assay (separate samples or runs), and their calls can disagree. Active and inactive are the calls of the source. The calls were made as follows, unless noted: active = hit-call score of the fitted dose curve at least 0.9, where 1 is the maximum; inactive = score below 0.9.

How the values were obtained:
[1] = biological target: human RAR-related Orphan Receptor gamma (RORg), RORC (gene 6097) (UniProt P51449); test: ATG_RORg_TRANS: Attagene TRANS-FACTORIAL HepG2 Assay for human RAR-related Orphan Receptor gamma (RORg) (AID 2283011; active = hit-call score of the fitted dose curve at least 0.9, where 1 is the maximum)
human RAR-related Orphan Receptor gamma (RORg), RORC (gene 6097), sequence (P51449 whole entry, looked up, the tested form may be a part): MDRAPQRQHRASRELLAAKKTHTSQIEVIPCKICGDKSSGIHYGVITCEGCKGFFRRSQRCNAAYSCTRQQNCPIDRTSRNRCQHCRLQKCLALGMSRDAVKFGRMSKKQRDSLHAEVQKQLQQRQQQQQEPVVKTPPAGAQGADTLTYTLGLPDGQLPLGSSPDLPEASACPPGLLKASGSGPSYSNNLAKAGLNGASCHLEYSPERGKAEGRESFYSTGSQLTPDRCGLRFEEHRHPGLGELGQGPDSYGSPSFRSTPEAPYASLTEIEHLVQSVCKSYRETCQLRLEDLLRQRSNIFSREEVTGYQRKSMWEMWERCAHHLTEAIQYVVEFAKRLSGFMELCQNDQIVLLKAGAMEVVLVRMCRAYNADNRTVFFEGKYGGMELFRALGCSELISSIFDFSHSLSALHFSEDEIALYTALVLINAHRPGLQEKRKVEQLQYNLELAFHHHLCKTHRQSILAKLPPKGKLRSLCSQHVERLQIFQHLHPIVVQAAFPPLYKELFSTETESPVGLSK
Outline: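 Reporter transcripts from a transfected RORg-GAL4 chimera in HepG2 cells were quantified 24 h after dosing by RT-PCR, 6-FAM labelling, HpaI digestion and capillary electrophoresis; increases over DMSO baseline were fitted.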

[2] = biological target: Retinoic acid receptor RXR-alpha (Homo sapiens) (UniProt P19793); test: ATG_RXRa_TRANS: Attagene TRANS-FACTORIAL HepG2 Assay for human Retinoid X Receptor alpha (RXRa) (AID 2283012; active = hit-call score of the fitted dose curve at least 0.9, where 1 is the maximum)
Retinoic acid receptor RXR-alpha (Homo sapiens), sequence (P19793 whole entry, looked up, the tested form may be a part): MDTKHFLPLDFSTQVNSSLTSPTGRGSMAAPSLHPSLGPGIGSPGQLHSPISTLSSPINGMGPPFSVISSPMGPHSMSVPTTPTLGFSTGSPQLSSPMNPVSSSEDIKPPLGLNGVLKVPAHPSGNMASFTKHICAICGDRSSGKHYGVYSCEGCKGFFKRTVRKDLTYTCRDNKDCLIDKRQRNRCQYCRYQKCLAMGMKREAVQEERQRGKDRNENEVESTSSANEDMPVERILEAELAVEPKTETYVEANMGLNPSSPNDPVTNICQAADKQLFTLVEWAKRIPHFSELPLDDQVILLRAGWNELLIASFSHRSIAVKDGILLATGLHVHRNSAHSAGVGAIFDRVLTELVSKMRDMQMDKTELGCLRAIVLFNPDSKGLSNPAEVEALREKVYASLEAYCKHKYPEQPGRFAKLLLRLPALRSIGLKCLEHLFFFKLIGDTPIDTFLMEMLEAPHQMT
Outline: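 Cells (HepG2) carried transiently transfected GAL4-responsive reporter units. Following a 24 h chemical incubation, reporter mRNA induction was read via RT-PCR fragment analysis; DMSO served as negative control and baseline.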

[3] = read-out: E-selectin (Homo sapiens) (UniProt P16581); test: BSK_3C_Eselectin: BioMAP Diversity Plus: 3C Assay for Eselectin Biomarker Activity (AID 2283015); details: primary human endothelial cells (HUVEC); actives raise or lower the signal
Outline: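 E-selectin ELISA readout, fitted bidirectionally relative to DMSO, taken 24 h post-dosing in HUVEC cultures of the 3C system. Overt cytotoxicity tracked with sulforhodamine B staining of parallel wells.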

[4] = read-out: Interleukin-1 alpha (IL1a), IL1A (gene 3552); test: BSK_BE3C_IL1a: BioMAP Diversity Plus: BE3C Assay for Interleukin-1 alpha (IL1a) Biomarker Activity (AID 2283016); details: primary human bronchial epithelial cells; actives raise or lower the signal
Outline: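 Cultures of primary human bronchial epithelial cells receive test chemical. After 24 h, IL-1a is quantified by ELISA, while parallel wells are fixed in TCA and SRB-stained for total protein. Changes in either direction are fitted relative to DMSO.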

[5] = read-out: Monocyte Chemoattractant Protein-1 (MCP1), CCL2 (gene 6347); test: BSK_4H_MCP1: BioMAP Diversity Plus: 4H Assay for Monocyte Chemoattractant Protein-1 (MCP1) Biomarker Activity (AID 2283018); details: primary human endothelial cells (HUVEC); actives raise or lower the signal
Outline: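 Readout: MCP-1 ELISA on compound-treated HUVEC, sampled 24 h post-dosing. Baseline and negative control DMSO; bidirectional fit. Overt toxicity checked alongside by sulforhodamine B protein staining at time of biomarker measurement.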

[6] = read-out: Human Leukocyte Antigen - DR isotype (HLADR), HLA-DRA (gene 3122); test: BSK_3C_HLADR: BioMAP Diversity Plus: 3C Assay for Human Leukocyte Antigen - DR isotype (HLADR) Biomarker Activity (AID 2283019); details: primary human endothelial cells (HUVEC); actives raise or lower the signal
Outline: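 Bidirectional fitting against DMSO was applied to the HLA-DR ELISA signal from human umbilical vein endothelial cells, 24 h post-dose. Cytotoxicity came from parallel SRB total-protein staining; 3C proliferation was counted by SRB at 48 h.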

[7] = read-out: Monokine induced gamma interferon (MIG), CXCL9 (gene 4283); test: BSK_3C_MIG: BioMAP Diversity Plus: 3C Assay for Monokine induced gamma interferon (MIG) Biomarker Activity (AID 2283021); details: primary human endothelial cells (HUVEC); actives raise or lower the signal;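 as to AC50: MIG protein level measured by immunoassay in the treated endothelial cultures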
Outline: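 After 24 h of treatment, human umbilical vein endothelial cultures (3C system) had their MIG biomarker level determined by ELISA, with DMSO serving as negative control.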

[8] = BSK_3C_SRB: Viability Assessment in the BioMAP Diversity Plus: 3C Assay (AID 2283023); details: primary human endothelial cells (HUVEC);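 also: fitted both ways against DMSO so a hit may be signal rise or drop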
Outline: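 Cytotoxicity readout in parallel HUVEC 3C cultures: after 24 h compound exposure, cells fixed with 10% TCA, stained with 0.1% SRB and read at 560 nm. Gain or loss relative to DMSO fitted.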

[9] = read-out: Matrix Metallopeptidase 1 (MMP1), MMP1 (gene 4312); test: BSK_BE3C_MMP1: BioMAP Diversity Plus: BE3C Assay for Matrix Metallopeptidase 1 (MMP1) Biomarker Activity (AID 2283024); details: primary human bronchial epithelial cells; actives raise or lower the signal
Outline: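 Dose cells, wait 24 h, run MMP1 ELISA; cells are human bronchial epithelial primaries. Both increases and decreases relative to DMSO counted.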

[10] = BSK_3C_Vis: BioMAP Diversity Plus: 3C Assay for Morphology Visualization (AID 2283025); details: primary human endothelial cells (HUVEC);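 also: fitted both ways so gain or loss versus DMSO counts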;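 as to AC50: light microscopy image of cell morphology used as background control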
Outline: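 Endothelial cells from human umbilical vein were treated with test chemicals for 24 h and inspected by light microscopy for changes in cell conformation.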

[11] = read-out: Pselectin, SELP (gene 6403); test: BSK_4H_Pselectin: BioMAP Diversity Plus: 4H Assay for Pselectin Biomarker Activity (AID 2283026); details: primary human endothelial cells (HUVEC); actives raise or lower the signal
Outline: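 Human vascular endothelium from umbilical vein; P-selectin measured by ELISA at 24 h post-dose, with cytotoxicity checked by sulforhodamine B total-protein staining in parallel cultures (0.1% SRB after 10% TCA fixation, read at 560 nm).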

[12] = BSK_4H_SRB: Viability Assessment in the BioMAP Diversity Plus: 4H Assay (AID 2283027); details: primary human endothelial cells (HUVEC);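 also: cells exposed to compound for 24 h before staining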;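 as to AC50: curves fitted both ways versus DMSO so AC50 may be loss or gain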
Outline: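 Human umbilical vein endothelial cells were dosed with chemical and, after 24 h, fixed with 10% TCA, stained with 0.1% sulforhodamine B, and read at 560 nm to give total protein as a cytotoxicity measure. Bidirectional fitting relative to DMSO control.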

[13] = BSK_BE3C_SRB: Viability Assessment in the BioMAP Diversity Plus: BE3C Assay (AID 2283028); details: primary human bronchial epithelial cells;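 as to AC50: fitted both ways so AC50 may mark signal gain or loss versus DMSO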
Outline: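 Cytotoxicity read-out: SRB (0.1%) staining of TCA-fixed (10%) human lung bronchial epithelial cells, absorbance 560 nm, 24 h post-dosing. Curves fitted both directions relative to DMSO.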

[14] = read-out: Thrombomodulin, THBD (gene 7056); test: BSK_3C_Thrombomodulin: BioMAP Diversity Plus: 3C Assay for Thrombomodulin Biomarker Activity (AID 2283029); details: primary human endothelial cells (HUVEC); actives raise or lower the signal
Outline: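 Thrombomodulin ELISA, human primary HUVEC, 24 h post-dose; data fitted in both directions relative to DMSO.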

[15] = read-out: Urokinase-type plasminogen activator receptor (uPAR), PLAUR (gene 5329); test: BSK_4H_uPAR: BioMAP Diversity Plus: 4H Assay for Urokinase-type plasminogen activator receptor (uPAR) Biomarker Activity (AID 2283030); details: primary human endothelial cells (HUVEC); actives raise or lower the signal
Outline: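 uPAR level read by ELISA on HUVEC cultures (BioMAP 4H) 24 h post-dosing, analyzed for gain or loss relative to DMSO. Parallel SRB staining assessed overt cytotoxicity.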

[16] = biological target: human Retinoid X Receptor beta (RXRb), RXRB (gene 6257) (UniProt P28702); test: ATG_RXRb_TRANS: Attagene TRANS-FACTORIAL HepG2 Assay for human Retinoid X Receptor beta (RXRb) (AID 2283013; active = hit-call score of the fitted dose curve at least 0.9, where 1 is the maximum)
human Retinoid X Receptor beta (RXRb), RXRB (gene 6257), sequence (P28702 whole entry, looked up): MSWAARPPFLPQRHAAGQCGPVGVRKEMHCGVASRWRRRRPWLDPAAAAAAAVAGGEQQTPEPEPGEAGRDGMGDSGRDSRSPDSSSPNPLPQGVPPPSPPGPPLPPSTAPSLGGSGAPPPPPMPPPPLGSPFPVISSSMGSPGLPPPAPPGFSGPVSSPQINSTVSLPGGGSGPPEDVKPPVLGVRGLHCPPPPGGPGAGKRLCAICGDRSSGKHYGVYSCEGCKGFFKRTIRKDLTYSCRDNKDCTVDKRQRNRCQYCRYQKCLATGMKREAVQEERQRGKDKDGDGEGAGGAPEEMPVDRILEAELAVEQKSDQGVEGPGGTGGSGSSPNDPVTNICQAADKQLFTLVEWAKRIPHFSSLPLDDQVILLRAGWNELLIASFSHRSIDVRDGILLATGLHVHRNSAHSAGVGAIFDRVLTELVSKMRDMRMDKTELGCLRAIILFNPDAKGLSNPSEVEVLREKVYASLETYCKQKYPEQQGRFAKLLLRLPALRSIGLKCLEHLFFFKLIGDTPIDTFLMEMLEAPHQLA
Outline: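 Multiplexed TRANS reporter assay in HepG2; 24 h dosing; reporter mRNA by RT-PCR/CE fluorescence; gain-of-signal relative to DMSO.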

[17] = biological target: human Thyroid Receptor alpha (THRa1), THRA (gene 7067) (UniProt P10827); test: ATG_THRa1_TRANS: Attagene TRANS-FACTORIAL HepG2 Assay for human Thyroid Receptor alpha (THRa1) (AID 2283014; active = hit-call score of the fitted dose curve at least 0.9, where 1 is the maximum)
human Thyroid Receptor alpha (THRa1), THRA (gene 7067), sequence (P10827 whole entry, looked up, the tested form may be a part): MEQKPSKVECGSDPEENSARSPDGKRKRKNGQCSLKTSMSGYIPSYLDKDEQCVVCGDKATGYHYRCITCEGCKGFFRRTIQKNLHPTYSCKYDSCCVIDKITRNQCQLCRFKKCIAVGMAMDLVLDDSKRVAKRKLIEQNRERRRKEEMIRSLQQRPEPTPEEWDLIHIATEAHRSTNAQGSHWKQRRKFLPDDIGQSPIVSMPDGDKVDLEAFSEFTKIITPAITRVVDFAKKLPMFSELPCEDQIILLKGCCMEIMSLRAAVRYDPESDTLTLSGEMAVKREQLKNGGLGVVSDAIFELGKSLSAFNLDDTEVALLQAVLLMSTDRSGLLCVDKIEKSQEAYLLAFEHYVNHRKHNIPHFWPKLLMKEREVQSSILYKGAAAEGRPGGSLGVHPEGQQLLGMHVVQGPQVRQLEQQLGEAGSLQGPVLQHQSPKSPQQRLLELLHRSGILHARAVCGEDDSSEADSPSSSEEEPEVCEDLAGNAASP
Outline: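 Transcripts from GAL4-UAS-driven reporters, measured after 24 h compound exposure by RT-PCR plus capillary electrophoresis of 6-FAM-labeled fragments, were fitted for gain of signal relative to DMSO. Cells: transiently transfected HepG2 expressing NR-Gal4 chimeras.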

[18] = read-out: Monocyte Chemoattractant Protein-1 (MCP1), CCL2 (gene 6347); test: BSK_3C_MCP1: BioMAP Diversity Plus: 3C Assay for Monocyte Chemoattractant Protein-1 (MCP1) Biomarker Activity (AID 2283017); details: primary human endothelial cells (HUVEC); actives raise or lower the signal
Outline: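 MCP-1 was measured by ELISA 24 h after dosing in primary HUVEC 3C cultures and fitted in both directions relative to DMSO; cytotoxicity was checked by SRB total-protein staining in parallel wells.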

[19] = biological target: human Vitamin D Receptor (VDR), VDR (gene 7421) (UniProt P11473); test: ATG_VDR_TRANS: Attagene TRANS-FACTORIAL HepG2 Assay for human Vitamin D Receptor (VDR) (AID 2283022; active = hit-call score of the fitted dose curve at least 0.9, where 1 is the maximum)
human Vitamin D Receptor (VDR), VDR (gene 7421), sequence (P11473 whole entry, looked up, the tested form may be a part): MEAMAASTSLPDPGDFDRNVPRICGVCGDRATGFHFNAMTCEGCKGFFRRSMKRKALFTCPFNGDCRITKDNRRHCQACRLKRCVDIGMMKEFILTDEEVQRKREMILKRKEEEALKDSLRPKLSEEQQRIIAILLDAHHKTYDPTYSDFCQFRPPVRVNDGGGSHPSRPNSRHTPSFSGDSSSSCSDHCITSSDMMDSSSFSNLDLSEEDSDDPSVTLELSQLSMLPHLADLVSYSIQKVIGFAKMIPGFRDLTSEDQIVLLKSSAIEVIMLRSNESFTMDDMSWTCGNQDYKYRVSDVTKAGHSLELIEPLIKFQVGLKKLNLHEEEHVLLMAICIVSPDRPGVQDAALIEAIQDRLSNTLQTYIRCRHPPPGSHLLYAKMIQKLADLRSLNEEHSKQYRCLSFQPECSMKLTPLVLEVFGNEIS
Outline: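 Transactivation by an exogenous VDR-Gal4 chimera in transiently transfected HepG2 cells was measured as reporter transcript level 24 hours after chemical treatment. RT-PCR products were analysed by capillary electrophoresis and fitted in the positive direction relative to DMSO.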

[20] = read-out: Interleukin-8 (IL8), CXCL8 (gene 3576); test: BSK_3C_IL8: BioMAP Diversity Plus: 3C Assay for Interleukin-8 (IL8) Biomarker Activity (AID 2283020); details: primary human endothelial cells (HUVEC); actives raise or lower the signal
Outline: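 Human vascular endothelial cells (umbilical vein) in the 3C system; IL-8 level detected by ELISA at 24 h post-dose, with DMSO as baseline.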

Measured: AC50

E-selectin (Homo sapiens), sequence (P16581 whole entry, looked up): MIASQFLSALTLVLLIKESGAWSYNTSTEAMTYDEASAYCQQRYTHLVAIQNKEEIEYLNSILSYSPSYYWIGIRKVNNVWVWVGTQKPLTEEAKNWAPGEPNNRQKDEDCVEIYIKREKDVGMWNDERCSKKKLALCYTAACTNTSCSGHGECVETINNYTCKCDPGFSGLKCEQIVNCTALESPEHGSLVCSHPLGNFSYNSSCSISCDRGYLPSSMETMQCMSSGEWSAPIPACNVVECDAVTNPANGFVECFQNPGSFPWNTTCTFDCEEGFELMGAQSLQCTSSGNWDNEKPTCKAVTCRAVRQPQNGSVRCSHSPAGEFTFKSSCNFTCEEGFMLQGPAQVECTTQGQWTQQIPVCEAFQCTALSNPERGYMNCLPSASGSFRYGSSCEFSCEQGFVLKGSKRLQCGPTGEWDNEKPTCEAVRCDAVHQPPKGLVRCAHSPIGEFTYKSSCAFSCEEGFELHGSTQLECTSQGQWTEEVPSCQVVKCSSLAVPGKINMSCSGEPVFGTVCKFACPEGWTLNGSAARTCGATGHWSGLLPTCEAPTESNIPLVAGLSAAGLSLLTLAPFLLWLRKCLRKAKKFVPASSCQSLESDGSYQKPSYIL

Oc1ccccc1
not listed: [16] | [17] | [18] | [19] | [20]
inactive: all other assays above

O=C(OCCCCCCOC(=O)c1ccccc1)c1ccccc1
not listed: [2] | [5] | [20]
inactive: all other assays above

c1ccc2ccccc2c1
active: [16] 38.9 µM
inactive: [1] | [2] | [16] | [17] | [3] | [4] | [5] | [6] | [20] | [7] | [19] | [8] | [9] | [10] | [11] | [12] | [13] | [14] | [15]

CCCCOC(=O)c1ccc(O)cc1
active: [16] 26.9 µM and 26.4 µM
inactive: [2] | [16] | [17] | [3] | [4] | [5] | [6] | [7] | [19] | [8] | [9] | [10] | [11] | [12] | [13] | [14] | [15]

O=CCCCC=O
active: [3] 33.7 µM | [4] 33.2 µM | [6] 29.5 µM | [8] 31.7 µM | [11] 30.7 µM
not listed: [5] | [17] | [20]
inactive: all other assays above

CC/C(=C(/CC)c1ccc(O)cc1)c1ccc(O)cc1
inactive: [2] | [16] | [19] | [14]
active: [16] 6.68 µM [middle of 4 runs] | [3] 31.5 µM | [4] 29.9 µM | [5] 15.9 µM | [6] 27.7 µM | [7] 35.8 µM | [8] 20 µM | [9] 35.1 µM | [10] 8.57 µM | [11] 20 µM | [12] 22.8 µM | [13] 33.6 µM | [15] 17.8 µM
